The results in this text go back to PubChem BioAssay.

Common to all, as to experiment: BK channel mutant inhibitors and activators – cell-based, U2OS BacMam, thallium flux, beta subunits, selectivity assay, profiling panel (AID 1259406);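 note: initial slope of Thallos dye fluorescence rise after thallium is added; log ratio against the mean of 0.3% DMSO vehicle wells on the same plate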
One experiment has as its system F380Y. As to conditions: U2OS BacMam BK variants, at 30 µM.
For another experiment, the system named is F380Y/beta1. As to conditions: U2OS BacMam BK variants, at 30 µM.
Another experiment deals with F380Y/beta2Delta. To be noted: U2OS BacMam BK variants, at 30 µM.
Another experiment concerns F380Y/beta4. As to conditions: U2OS BacMam BK variants, at 30 µM.
Experiment [1] addresses Calcium-activated potassium channel subunit alpha-1 (Homo sapiens) + Leucine-rich repeat-containing protein 26 (Homo sapiens) (UniProt Q12791+Q2I0M4). To be noted: U2OS BacMam BK variants, F380Y/Slo1WT/gamma1, at 30 µM.
The next experiment deals with R275C. To be noted: U2OS BacMam BK variants, at 30 µM.
Another experiment deals with R275C/beta1. To be noted: U2OS BacMam BK variants, at 30 µM.
A further experiment concerns R275C/beta2Delta. To be noted: U2OS BacMam BK variants, at 30 µM.
A further experiment concerns R275C/beta4. As to conditions: U2OS BacMam BK variants, at 30 µM.
The subject of a further experiment is R275C/Slo1WT/beta2. To be noted: U2OS BacMam BK variants, at 30 µM.

Values without a mark were called inactive. Active and inactive are the calls of the source.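 Rule for the calls: active = thallium flux through the channel raised or lowered by more than 3 SD from vehicle-only wells, actives on both sides; inactive = the rest.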

Chain of Calcium-activated potassium channel subunit alpha-1 (Homo sapiens) + Leucine-rich repeat-containing protein 26 (Homo sapiens) (Q2I0M4 whole entry, looked up, one chain of several): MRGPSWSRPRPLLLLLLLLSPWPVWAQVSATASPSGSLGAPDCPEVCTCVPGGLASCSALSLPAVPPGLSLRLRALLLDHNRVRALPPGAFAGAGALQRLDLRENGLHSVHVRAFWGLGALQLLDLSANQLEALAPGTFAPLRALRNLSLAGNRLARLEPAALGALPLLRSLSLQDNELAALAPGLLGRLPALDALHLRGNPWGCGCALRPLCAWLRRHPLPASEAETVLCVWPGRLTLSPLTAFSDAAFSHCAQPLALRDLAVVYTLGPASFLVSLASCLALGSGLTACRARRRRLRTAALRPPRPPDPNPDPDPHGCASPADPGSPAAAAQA

As to `O=[N+]([O-])c1ccc(N2CCSCC2)cc1O`, the log fold change Tl+ flux with F380Y is -0.0426; in the experiment on F380Y/beta1 it was -0.0279; with F380Y/beta2Delta, -0.0262; with F380Y/beta4, 0.012; in [1], 0.0289; in the experiment on R275C, -0.00302. Further, the log fold change Tl+ flux in the experiment on R275C/beta1 is -0.0429; in the experiment with R275C/beta2Delta, -0.0453; with R275C/beta4, -0.0292; in the experiment on R275C/Slo1WT/beta2 it was 0.0333.
For the compound `Cc1cc2c(NC(=O)c3ccccc3C(=O)O)cccc2nn1`, the log fold change Tl+ flux is -0.0132 in the experiment with F380Y; 0.714 (active) with F380Y/beta1; -0.0393 in the experiment with F380Y/beta2Delta; 0.0303 in the experiment with F380Y/beta4; 0.0158 in experiment [1]; 0.0158 in the experiment with R275C. The log fold change Tl+ flux in the experiment on R275C/beta1 was -0.0051; with R275C/beta2Delta, -0.00027; with R275C/beta4, -0.0138; in the experiment with R275C/Slo1WT/beta2 it was -0.00217.
As for `COc1cc(C(F)(F)F)nc2ccc(C#CCOC(=O)Nc3cccc(Cl)c3)cc12`, the log fold change Tl+ flux is -0.0208 with F380Y; 0.0282 in the experiment on F380Y/beta1; -0.0312 in the experiment on F380Y/beta2Delta; 0.0143 in the experiment with F380Y/beta4; -0.0274 in experiment [1]; -0.0392 in the experiment with R275C. Moreover, the log fold change Tl+ flux with R275C/beta1 is -0.0781; in the experiment on R275C/beta2Delta, -0.0125; in the experiment on R275C/beta4, -0.00958; in the experiment on R275C/Slo1WT/beta2, 0.0405.
For the compound `Cc1c(Br)sc2sc(-c3ccnc(SCc4ccccc4)n3)c(C)c12`, the log fold change Tl+ flux is -0.00256 with F380Y; -0.0227 in the experiment with F380Y/beta1; -0.00739 in the experiment on F380Y/beta2Delta; -0.0356 in the experiment on F380Y/beta4; 0.0451 in [1]; -0.000555 in the experiment with R275C. Besides, the log fold change Tl+ flux was -0.0282 in the experiment with R275C/beta1, 0.0157 in the experiment with R275C/beta2Delta, -0.00767 in the experiment on R275C/beta4 and -0.00994 in the experiment on R275C/Slo1WT/beta2.
For `CN1c2ccsc2C(=O)C(=NNc2cccc(C(F)(F)F)c2)S1(=O)=O`, the log fold change Tl+ flux was -0.0122 with F380Y; 0.00552 in the experiment with F380Y/beta1; 0.00348 with F380Y/beta2Delta; 0.0228 with F380Y/beta4; -0.0208 in experiment [1]; -0.00855 in the experiment on R275C. Further, the log fold change Tl+ flux in the experiment with R275C/beta1 is 0.0113; in the experiment on R275C/beta2Delta, 0.00493; in the experiment with R275C/beta4, -0.00494; in the experiment with R275C/Slo1WT/beta2, -0.0248.
With `Oc1ccccc1C=NCCN=Cc1ccccc1O`, the log fold change Tl+ flux in the experiment on F380Y is -0.0379; in the experiment on F380Y/beta1, -0.0045; with F380Y/beta2Delta, 0.0233; in the experiment with F380Y/beta4, 0.122 (active); in experiment [1], 0.00734; with R275C it was 0.0166. Moreover, the log fold change Tl+ flux was -0.00586 in the experiment with R275C/beta1, 0.0216 with R275C/beta2Delta, 0.00607 in the experiment with R275C/beta4 and 0.0616 in the experiment on R275C/Slo1WT/beta2.
On to `Cc1nc(-c2n[nH]c(=S)n2C)cs1`, for which the log fold change Tl+ flux with F380Y is -0.0125; in the experiment on F380Y/beta1 it was -0.0212; in the experiment with F380Y/beta2Delta, 0.0116; with F380Y/beta4, -0.0241; in experiment [1] it was 0.0365; in the experiment on R275C it was 0.0188. Also, the log fold change Tl+ flux is 0.00398 with R275C/beta1, 0.0232 in the experiment on R275C/beta2Delta, -0.0295 in the experiment on R275C/beta4 and -0.00583 with R275C/Slo1WT/beta2.
For `NC(=NC(=O)c1cccs1)c1cccs1`, the log fold change Tl+ flux in the experiment on F380Y is 0.00622; in the experiment on F380Y/beta1, 0.0573; in the experiment with F380Y/beta2Delta, 0.0445; in the experiment on F380Y/beta4, 0.0177; in experiment [1] it was 0.0217; with R275C it was 0.0451. For the same compound, the log fold change Tl+ flux was 0.0586 in the experiment on R275C/beta1, 0.0615 in the experiment with R275C/beta2Delta, 0.0555 with R275C/beta4 and 0.0314 in the experiment on R275C/Slo1WT/beta2.
As for `Clc1cc(Cl)cc(Nc2ncnc(-n3cccc3)n2)c1`, the log fold change Tl+ flux in the experiment on F380Y is 0.0686; in the experiment on F380Y/beta1, 0.0545; in the experiment with F380Y/beta2Delta it was 0.0354; in the experiment on F380Y/beta4, 0.0368; in experiment [1], 0.0181; with R275C, 0.00673. Further, the log fold change Tl+ flux in the experiment on R275C/beta1 was 0.00955; in the experiment on R275C/beta2Delta, 0.0395; in the experiment on R275C/beta4 it was -0.0107; in the experiment with R275C/Slo1WT/beta2 it was -0.0692.
As for `Cc1cc(CNCC(O)C(F)(F)F)no1` (stereo not given), the log fold change Tl+ flux with F380Y is -0.0368; in the experiment with F380Y/beta1, 0.043; with F380Y/beta2Delta, -0.0229; with F380Y/beta4 it was 0.06; in [1], 0.018; in the experiment on R275C it was 0.0241. Further, the log fold change Tl+ flux was -0.0759 with R275C/beta1, -0.018 in the experiment with R275C/beta2Delta, 0.0165 in the experiment with R275C/beta4 and 0.0726 with R275C/Slo1WT/beta2.
`Cc1onc(-c2ccccc2)c1N1C(=O)CCN(C(C)C)C1=O`: the log fold change Tl+ flux was -0.0312 in the experiment with F380Y; -0.00917 in the experiment on F380Y/beta1; -0.0373 in the experiment on F380Y/beta2Delta; -0.00603 in the experiment with F380Y/beta4; -0.0319 in [1]; -0.0915 (active) in the experiment with R275C. Besides, the log fold change Tl+ flux is 0.0435 with R275C/beta1, -0.0125 with R275C/beta2Delta, -0.0122 with R275C/beta4 and 0.000512 in the experiment on R275C/Slo1WT/beta2.
For `CC(C)c1ccc(NC(=S)NC2CC3CC2C2C=CCC32)cc1` (stereo not given), the log fold change Tl+ flux was 0.00954 in the experiment on F380Y; -0.00688 with F380Y/beta1; -0.0661 in the experiment with F380Y/beta2Delta; -0.422 (active) with F380Y/beta4; -0.206 (active) in experiment [1]; -0.205 (active) in the experiment on R275C. Also, the log fold change Tl+ flux with R275C/beta1 is -0.152 (active); with R275C/beta2Delta it was -0.109 (active); in the experiment on R275C/beta4, -0.11 (active); with R275C/Slo1WT/beta2, -0.0657.
On to `O=c1c(Cl)c(N2CCOCC2)cnn1-c1cnc2ccccc2n1`, for which the log fold change Tl+ flux is -0.0015 in the experiment with F380Y; 0.00611 in the experiment on F380Y/beta1; 0.0635 in the experiment on F380Y/beta2Delta; 0.0417 in the experiment on F380Y/beta4; 0.0667 in experiment [1]; 0.00311 in the experiment on R275C. Besides, the log fold change Tl+ flux with R275C/beta1 was -0.0364; in the experiment with R275C/beta2Delta, 0.032; in the experiment with R275C/beta4 it was -0.0173; in the experiment on R275C/Slo1WT/beta2 it was 0.0145.
With `Cc1ccc(C2=C(c3ccccc3)C(=O)C(c3ccccc3)=C2c2ccc(Cl)cc2)cc1`, the log fold change Tl+ flux in the experiment with F380Y is -0.00103; in the experiment with F380Y/beta1 it was -0.0199; in the experiment on F380Y/beta2Delta, 0.00394; in the experiment on F380Y/beta4, -0.0256; in experiment [1], 0.0117; with R275C, 0.0143. For the same compound, the log fold change Tl+ flux in the experiment on R275C/beta1 is -0.08; with R275C/beta2Delta it was 0.0554; in the experiment with R275C/beta4, -0.0334; in the experiment on R275C/Slo1WT/beta2 it was -0.0207.
